# Screens (PubChem BioAssay)
# PAX8 reporter: lowers PAX8-driven luciferase in RMG-I cells | inhibition, % at 12.6 µM | RMG-I TPO-luciferase reporter, SteadyGlo, 24 h | 1.2% of 360,000 active;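 active means mean replicate inhibition at least 60% with every replicate also reaching 60%; inconclusive means only one of the two criteria is met; inactive means mean below 60% and not all replicates reaching 60%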;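 further: luciferase light reporting Pax8 driven TPO promoter activity; plate controls were median of neutral control wells for no effect and mitoxantrone controls for full effect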
# LGR2 antag: blocks bursicon-induced cAMP signaling via Drosophila LGR2. HEK293 LGR2, CRE-luciferase, bursicon-stimulated, 4 h. inhibition, % at 9.99 µM. 0.35% of 380,000 active. AID 720647;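 active means drop in luminescence signal, shown as inhibition above about 50% in the replicate tests, limit read from the data, passing the limit was not always enough; inconclusive means probably only some replicates passing the limit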;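 further: agonist challenge used bursicon conditioned medium at about half maximal strength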
# EWS-Fli inh: blocks EWS/Fli oncoprotein-driven transcription; A673 NR0B1-luciferase reporter, viability-normalised; inhibition, % at 12.6 µM; 0.67% of 350,000 active; AID 651661;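 active means mean inhibition of at least 50% after viability correction, with every replicate also passing that limit; inconclusive means mean reaches 50% but only one of two replicates passes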;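 further: firefly luciferase signal divided by Alamar Blue viability fluorescence both relative to DMSO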
# CF NFkB block: inhibitors of cystic fibrosis induced NF-kB | KKLEB NF-kB-GFP reporter, PAF-induced, GFP fluorescence overnight | inhibition, % at 5 µM | 0.86% of 360,000 active | AID 588850;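 active means at least 50% inhibition at 5 µM, scaled per plate between neutral and stimulator controls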;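 further: PAF is a Pseudomonas aeruginosa culture filtrate used as stimulus; plate controls were PAF-stimulated DMSO wells for no effect and unstimulated DMSO wells for full effect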
# Shn3 3UTR inh: inhibitors of Schnurri-3 3'UTR reporter in osteoblasts; Clone20 osteoblast Shn3 3'UTR firefly luciferase, 24 h; inhibition, % at 12.5 µM; 0.52% of 360,000 active; AID 588674;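 active means mean inhibition of at least 75% with every replicate also reaching 75%; inconclusive means mean inhibition at least 75% but some replicate below; inactive means mean inhibition below 75%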;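 further: 0% = median of neutral control wells and 100% = pilot-screen positive control compound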
# KKLEB cytotox: CF airway cell cytotoxicity counter-screen. 0.36% of 360,000 active. activity change (cytotoxicity), % at 5 µM. KKLEB CF airway cells viability, ATPlite luminescence, overnight; active compounds read low; cells stimulated with P. aeruginosa culture filtrate;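 active means corrected activity change at or below -50% at 5 µM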
# * = called active by the depositor; ? = inconclusive; nt = no result shown; ! = a repeat was not active. An excerpt weighted towards active compounds, which were near 2% of everything screened.
SMILES,PAX8 reporter,LGR2 antag,EWS-Fli inh,CF NFkB block,Shn3 3UTR inh,KKLEB cytotox
CSc1ccc(/C=N/Nc2cccc(C(=O)O)c2)cc1,nt,nt,nt,1.3,75.3,7.0
C=C1C2(C(=O)Nc3ccc(SC(F)F)cc3)CCC(C2)C1(C)C (stereo unspecified),98.3*,-7.3,0.6,-5.7,-3.6,2.3
C/C=C(/C)C(=O)OC1CC(C)(C)C[C@H]2C3=CC[C@@H]4[C@@]5(C)CCC(O[C@@H]6O[C@@H](C(=O)O)[C@@H](O)C(O[C@@H]7OC[C@H](O)[C@@H](O)[C@@H]7O[C@@H]7OC(CO)C(O)[C@@H](O)[C@@H]7O)C6O[C@@H]6OC(CO)C(O)C(O)C6O)[C@@](C)(CO)[C@@H]5CC[C@]4(C)[C@]3(C)CC(O)[C@@]12CO (stereo partly specified),nt,nt,nt,3.6,2.7,12.1
Cc1noc(C)c1NC(=O)NCC[C@H]1CC[C@@H](NC(=O)c2ccncc2)[C@H](CO)O1,-8.4,12.8,0.3,nt,nt,nt
CC1CCCN(S(=O)(=O)c2ccc(C(=O)Nc3sc4c(c3C(N)=O)CCN(C)C4)cc2)C1 (stereo unspecified),18.6,-2.2,56.0*,-1.9,11.1,9.2
COc1ccc(-c2cc3nc(C)c(CCC(=O)NCc4ccco4)c(C)n3n2)c(OC)c1,nt,nt,nt,4.6,12.4,-17.1
Cc1noc(C)c1S(=O)(=O)Nc1ccc2c(c1)C(=O)N([C@H](C)CO)C[C@H](C)[C@@H](CN(C)Cc1ccc(Cl)c(Cl)c1)OCCCC[C@H](C)O2,21.1,14.2,nt,nt,nt,nt
C=C1C(=O)O[C@H]2C1CC[C@@](C)(O)C13C=CC(C)(C21)C1(C3)C(=O)O[C@@H]2C3C(C)=CCC3[C@](C)(O)C[C@H](OC(C)=O)C21 (stereo partly specified),86.7*,6.0,-10.8,2.4,-17.9,11.6
CCCCCCCCCCCCCCCC[n+]1cccc(C(=O)N(CC)CC)c1,64.1*,-2.0,7.1,91.1*!,76.2,-93.2*!
CC(C)NC(=O)N(C)C[C@@H]1OCCCC[C@H](C)Oc2ccc(NC(=O)Nc3ccc4c(c3)OCO4)cc2C(=O)N([C@H](C)CO)C[C@@H]1C,-2.0,-6.1,-47.3,nt,nt,nt
COc1ccc(CN(C)C[C@H]2Oc3ccc(NC(=O)C4CC4)cc3CC(=O)N([C@H](C)CO)C[C@@H]2C)cc1,-24.1,7.5,39.9,nt,nt,nt
COc1ccccc1C(=O)NCCNc1nc2cc(C)cc(C)c2cc1C#N,-7.2,3.9,2.4,9.6,22.2,-8.7
O=c1cc(CSc2ccc(Cl)cc2)nc(-c2ccccn2)[nH]1,69.5*,-3.2,13.9,3.5,63.0,10.1
COc1ccc(NC(=O)C(NC(=O)c2ccccc2)C(C)C)cc1 (stereo unspecified),-14.5,nt,nt,-0.9,11.9,2.5
CCC(=O)N1C[C@@H]2[C@H](c3ccccc31)[C@H](CO)N2C(=O)CC1CC1,-9.9,-1.6,15.6,nt,nt,nt
O=C(NCc1ccccc1)c1cccc(S(=O)(=O)N2CCCCC2)c1,3.7,4.0,7.9,-6.5,12.3,6.4
O=C(CCl)Nc1ccc(-c2ccccc2)cc1,45.5,nt,63.5*,33.2,44.9,-16.1
Cc1ccc(S(=O)(=O)Nc2cccc3ncccc23)cc1,1.3,-6.0,-4.2,-4.1,-3.6,2.4
COc1ccc2c3c(n(C)c2c1)[C@@H](CO)N(C(=O)Nc1ccc(F)cc1)CC31CN(C(=O)Nc2c(C)noc2C)C1,nt,-13.1,1.0,nt,nt,nt
CCOc1ccc(C2=Nn3c(nnc3-c3ccccc3OC)SC2)cc1,95.4*,nt,nt,48.5,39.3,-10.2
O=C(Nc1ncc(Cc2ccc(SC(F)F)cc2)s1)c1ccc(OC(F)F)cc1,?,nt,52.7*,24.5,58.4,-19.3
O=C(COC(=O)c1cc([N+](=O)[O-])ccc1Cl)NC1CCCC1,22.0,3.6,-3.3,-10.7,6.4,-1.8
Cc1cccc(NC(=O)c2onc3c2CCCC3)n1,31.4,77.0*,71.1*,4.3,3.2,-41.2
C[C@@H]1CN([C@@H](C)CO)C(=O)c2cc(NS(C)(=O)=O)ccc2O[C@H]1CN(C)CC1CCCCC1,-6.7,-21.7,-1.2,nt,nt,nt
CN1CCN(C(=O)C[C@@H]2CC[C@H]3[C@H](COc4ccc(NC(=O)C5CCC5)cc4C(=O)N3C)O2)CC1,13.7,9.1,-13.5,nt,nt,nt
SMILES,PAX8 reporter,LGR2 antag,EWS-Fli inh,CF NFkB block,Shn3 3UTR inh,KKLEB cytotox
CCN(CC)C(=O)c1cc(S(=O)(=O)N2CCCCC2)c[nH]1,22.3,2.9,2.8,17.4,4.1,-10.4
CC(C)c1cn(CC[C@@H]2CC[C@@H](NC(=O)C3CCOCC3)[C@H](CO)O2)nn1,-8.8,2.6,nt,nt,nt,nt
Cc1noc(C)c1S(=O)(=O)Nc1ccc2c(c1)C(=O)N([C@@H](C)CO)C[C@@H](C)[C@@H](CN(C)Cc1ccc(C(F)(F)F)cc1)OCCCC[C@H](C)O2,67.6*,32.5,nt,nt,nt,nt
C[C@@H]1CCCCO[C@@H](CN(C)Cc2ccc(Cl)c(Cl)c2)[C@H](C)CN([C@@H](C)CO)C(=O)c2cc(NC(=O)Nc3ccc(C(F)(F)F)cc3)ccc2O1,91.0*,17.7,-8.1,nt,nt,nt
Cc1ccc(Cl)cc1NC1=C/C(=N\S(=O)(=O)c2cccs2)c2ccccc2C1=O,104.3*,105.5*,45.3,91.9*,96.6*,-104.6*
COc1ccc(CS(=O)(=O)/C(Cl)=C(/Cl)C(=O)Nc2ccc(OC)nc2)cc1,nt,nt,nt,88.5*,97.7*,-85.5*
C[C@@H]1CCCCO[C@@H](CN(C)Cc2ccc(C(F)(F)F)cc2)[C@H](C)CN([C@H](C)CO)C(=O)c2cc(NS(=O)(=O)c3ccc(Cl)cc3)ccc2O1,103.4*,17.9,26.5,nt,nt,nt
C[C@H](CO)N1C[C@H](C)[C@@H](CN(C)C(=O)Nc2ccc3c(c2)OCO3)OCCCC[C@H](C)Oc2ccc(NC(=O)CCCN(C)C)cc2C1=O,-4.4,0.3,-2.9,nt,nt,nt
CCOC(=O)C1CCN(C(=O)c2ccc(OCC(=O)Nc3cccc(C(F)(F)F)c3)cc2)CC1,8.7,-15.2,nt,-0.9,57.5,6.6
O=C(Cc1cccnc1)N[C@H]1CC[C@@H](CCNS(=O)(=O)c2ccccc2Cl)O[C@@H]1CO,nt,-6.6,nt,nt,nt,nt
O=C1C=CC(=O)N1CCNc1ncc(C(F)(F)F)cc1Cl,?,5.5,16.0,60.0*,85.9*,-23.1
CNC[C@@H]1OCCCC[C@H](C)Oc2ccc(NS(=O)(=O)c3c(C)noc3C)cc2C(=O)N([C@@H](C)CO)C[C@H]1C,-3.7,5.5,-18.9,nt,nt,nt
CCC(=O)NC(c1cc(Cl)c2cccnc2c1O)C1CC1 (stereo unspecified),65.6*,20.3,26.8,2.0,77.9,-10.5
CC(=O)NC(c1ccc(C)cc1)c1cc([N+](=O)[O-])c2cccnc2c1O (stereo unspecified),0.8,nt,0.4,11.4,44.9,7.1
